# Reference: PubChem BioAssay (NCI)
# The panel holds about 83,000 compounds, 20% with a hit somewhere; the sample as a whole holds those more often.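 Interpretation: 100, growth as untreated; towards 0, rising growth inhibition; 0, no net growth; 0 to -100, cell death. Compounds scoring below 10 were considered active.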 Values without a mark were called inactive. Activity calls are given as the source filed them.
# Legend:
# Assay in all cases: NCI-60 one-dose screen, 48 h (100 = growth as untreated, 0 = no growth, -100 = all killed)
# Conditions in all cases: 10 µM unless noted
# NCI-H23 lung = test system: NCI-H23 lung
# NCI-H226 lung = test system: NCI-H226 lung
# NCI-H322M lung = test system: NCI-H322M lung
# HOP-62 NSCLC = test system: HOP-62 NSCLC
# HOP-92 NSCLC = test system: HOP-92 NSCLC
# NCI-H522 lung = test system: NCI-H522 lung
# A549/ATCC NSCLC = test system: A549/ATCC NSCLC
# 786-0 renal = test system: 786-0 renal
# COLO 205 colon = test system: COLO 205 colon
# DU-145 prostate = test system: DU-145 prostate
# K-562 leukemia = test system: K-562 leukemia
# MALME-3M melanoma = test system: MALME-3M melanoma
# MDA-MB-231 breast = test system: MDA-MB-231 breast
# RXF 393 renal = test system: RXF 393 renal
# SF-268 CNS = test system: SF-268 CNS
# SF-295 CNS = test system: SF-295 CNS
# SF-539 CNS = test system: SF-539 CNS
# UACC-257 melanoma = test system: UACC-257 melanoma
# M14 melanoma = test system: M14 melanoma
# NCI-H460 lung = test system: NCI-H460 lung
SMILES,growth (NCI-H23 lung),growth (NCI-H226 lung),growth (NCI-H322M lung),growth (HOP-62 NSCLC),growth (HOP-92 NSCLC),growth (NCI-H522 lung),growth (A549/ATCC NSCLC),growth (786-0 renal),growth (COLO 205 colon),growth (DU-145 prostate),growth (K-562 leukemia),growth (MALME-3M melanoma),growth (MDA-MB-231 breast),growth (RXF 393 renal),growth (SF-268 CNS),growth (SF-295 CNS),growth (SF-539 CNS),growth (UACC-257 melanoma),growth (M14 melanoma),growth (NCI-H460 lung) [%]
CCN(CC)CCCCNc1c2ccc(Cl)cc2nc2ccc(OC)cc12,-42.8% (active),-53.7% (active),-30.4% (active),2.75% (active),-30.7% (active),-37.4% (active),9.02% (active),-16.6% (active),-52% (active),-2.29% (active),-19% (active),-65.6% (active),-52.4% (active),-61% (active),-23.1% (active),-58.7% (active),-83% (active),-37.1% (active),-71.3% (active),–
O=CNc1ccc2c(c1)Cc1cccc(NC=O)c1-2,95.6%,83.6%,106%,100%,97.7%,82.2%,85.6%,104%,99.9%,106%,104%,106%,83.5%,103%,94.2%,111%,101%,93.4%,91.2%,–
Cc1nn(-c2ccc(F)cc2)c2ncnc(Nc3ccc(NC(=O)Nc4ccc(Cl)c(C(F)(F)F)c4)cc3)c12,22.4%,58%,67.5%,45%,-8.33% (active),12.1%,50.7%,40.7%,4.15% (active),41.8%,15.3%,34%,71.6%,19.4%,66%,6.74% (active),48.2%,26.8%,38.1%,–
CSc1nc(NCCO)c(C#N)c(-c2cccc([N+](=O)[O-])c2)n1,99.5%,93.1%,102%,91.6%,79.4%,92.3%,105%,100%,116%,108%,90.8%,111%,86.5%,104%,95.6%,98.3%,96.7%,115%,104%,–
C#CCOc1ccc2ncnc(N3CCC(NC(=O)CCl)CC3)c2c1,71.6% [8.25 µM],2.28% [8.25 µM] (active),88.1% [8.25 µM],68.2% [8.25 µM],56.8% [8.25 µM],55.6% [8.25 µM],75.7% [8.25 µM],45.8% [8.25 µM],82.5% [8.25 µM],72.8% [8.25 µM],81.5% [8.25 µM],83.9% [8.25 µM],96.1% [8.25 µM],16% [8.25 µM],49.1% [8.25 µM],109% [8.25 µM],74.6% [8.25 µM],79.7% [8.25 µM],72.8% [8.25 µM],–
COc1cccc(-c2nc3sccn3c2-c2ccnc(NCCCNS(=O)(=O)c3cccc(Cl)c3)c2)c1,39%,33.8%,77.4%,65%,48.8%,43.7%,35.8%,63.9%,39.8%,46.4%,22.2%,60%,71.9%,71.9%,52.2%,21.2%,86.2%,55.2%,30.8%,–
COc1cccc(-c2nc3sccn3c2-c2ccnc(NCCNS(=O)(=O)c3ccccc3)c2)c1,18.9%,18.7%,58.3%,36.8%,21.9%,29.8%,10.3%,38.9%,21.6%,20.5%,11.1%,43.1%,58.9%,47.5%,31.9%,10.8%,66.9%,42.5%,22.5%,–
COC(=O)[C@@H]1CCCN1C(=O)[C@@H]1CCCN1C(=O)[C@H](Cc1ccccc1)NC(=S)Nc1cc(C(F)(F)F)cc(C(F)(F)F)c1,89.2%,80.2%,89.7%,89.8%,58.9%,-11.4% (active),–,82.4%,82.7%,40.4%,–,94.8%,62.8%,83.8%,35%,92.9%,94%,11.8%,89.3%,84.8
